# Reference: PubChem BioAssay (NCATS)
# “And” between values parts separate entries of the source, which are not always exact repeats. Identical values can stand only once. Inconclusive results are not listed. Entries that show only a call come without a potency. A structure can be active in one record and inactive in another. The source made the active and inactive calls. The call rests on the fitted dose curve; in most records, active means well fitted curve in the direction sought with a large enough effect; inconclusive means small, poorly fitted or top-dose-only effect, or another doubt; inactive means no such curve, though single readings can be large; an effect the other way counts as inactive or inconclusive.
# Tests used:
# [1] = P-glycoprotein substrates identified in KB-3-1 adenocarcinoma cell line, qHTS therapeutic library screen (AID 1346986); further: nearly all actives have a fitted effect of over 60% in size;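 further: potency means the concentration at half of the fitted maximal effect; potency is for cytotoxicity meaning loss of cell viability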
# In short: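 Resistance attributable to P-gp was assessed by comparing AC50 in KB-8-5-11 with parental KB-3-1 and by tariquidar reversal. Cells were exposed 72 h and viability read by CellTiter-Glo.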
# [2] = P-glycoprotein substrates identified in KB-8-5-11 adenocarcinoma cell line, qHTS therapeutic library screen (AID 1346987); further: nearly all actives have a fitted effect of over 65% in size; further: potency means the concentration at half of the fitted maximal effect; on activity change, negative = cytotoxicity: series mostly up to about 44 µM
# In short: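 Steps: plate 500 KB-8-5-11 cells/well in DMEM + 10% FCS (colchicine removed); pin compounds in dose-response; incubate 72 h, 37 degree C, 5% CO2; add CellTiter-Glo, 5 min; read luminescence.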
# [3] = NS1 protein of Zika virus - qHTS assay to identify small molecule inhibitors in human HEK 293 cells (AID 1347053); further: nearly all actives have a fitted effect of over 55% in size; further: potency means the concentration at half of the fitted maximal effect
# In short: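 HEK 293 cells, seeded 20 h at 37 C, were pretreated with compound 1 h, then infected with ZIKV MR766 (MOI = 0.5) for 24 h. NS1 was read by TR-FRET with two anti-NS1 antibodies, normalized to uninfected and infected wells.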
# [4] = qHTS of pediatric cancer cell lines to identify multiple opportunities for drug repurposing: Primary screen for TC32 cells (AID 1347089); further: nearly all actives have a fitted effect of over 60% in size
# In short: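 Measured quantity: luminescence from CellTiter-Glo, reflecting metabolically active TC32 cells following 48 h of compound. Curves came straight from multi-point titrations, with 8 or 11 points in primary and 11 in confirmatory screening.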
# [5] = qHTS of pediatric cancer cell lines to identify multiple opportunities for drug repurposing: Primary screen for DAOY cells (AID 1347090); further: nearly all actives have a fitted effect of over 55% in size; further: potency means the concentration at half of the fitted maximal effect; on activity change, negative = cytotoxic: series mostly up to about 46 µM
# In short: (§1)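 Eight- or eleven-point concentration series, 48 h treatment at 37 degrees C in growth media; readout CellTiter-Glo luminescence. Potency and efficacy were taken from the concentration-response curves.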
# [6] = qHTS of pediatric cancer cell lines to identify multiple opportunities for drug repurposing: Primary screen for SJ-GBM2 cells (AID 1347091); further: potency means the concentration at half of the fitted maximal effect
# In short: as §1
# [7] = qHTS of pediatric cancer cell lines to identify multiple opportunities for drug repurposing: Primary screen for A673 cells (AID 1347092); further: nearly all actives have a fitted effect of over 45% in size; further: potency means the concentration at half of the fitted maximal effect
# In short: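 Cells are plated, rested 5 h, dosed by pintool, incubated 48 h, then lysed with CellTiter-Glo and read by luminescence. DMSO is the neutral control; bortezomib at 2.3 uM final is the positive control.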
# [8] = qHTS of pediatric cancer cell lines to identify multiple opportunities for drug repurposing: Primary screen for SK-N-MC cells (AID 1347093); further: potency means the concentration at half of the fitted maximal effect; on activity change, negative = cytotoxic: series mostly up to about 46 µM
# In short: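 Metabolically active cells were quantified by ATP-dependent luminescence (CellTiter-Glo, 15 min at room temperature) following 48 h treatment. Cells had been plated at 500-1,000 per well and settled for 5 h beforehand.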
# [9] = qHTS of pediatric cancer cell lines to identify multiple opportunities for drug repurposing: Primary screen for BT-37 cells (AID 1347094); further: potency means the concentration at half of the fitted maximal effect; on activity change, negative = cytotoxic: series mostly up to about 57 µM
# In short: (§2)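 ATP-based luminescence (CellTiter-Glo) quantifies viability after a 48-hour exposure. Compounds are dosed across 8 or 11 final concentrations; DMSO and 2.3 µM bortezomib serve as controls.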
# [10] = qHTS of pediatric cancer cell lines to identify multiple opportunities for drug repurposing: Primary screen for NB-EBc1 cells (AID 1347095); further: potency means the concentration at half of the fitted maximal effect
# In short: as §2
# [11] = qHTS of pediatric cancer cell lines to identify multiple opportunities for drug repurposing: Primary screen for SK-N-SH cells (AID 1347098); further: nearly all actives have a fitted effect of over 65% in size; further: potency means the concentration at half of the fitted maximal effect;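 on activity change, negative = cytotoxic: DMSO served as neutral control and bortezomib at 2.3 µM as positive control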
# In short: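 Cells (500-1,000/well) rested 5 h, then received compounds for 48 h; metabolically active cells were measured by CellTiter-Glo luminescence. Final concentrations spanned up to 46 µM (MIPE, 11-point) or 0.59 nM-46 µM (NPC, 8-point) in primary screens, 11-point in follow-ups.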
# [12] = qHTS of pediatric cancer cell lines to identify multiple opportunities for drug repurposing: Primary screen for Saos-2 cells (AID 1347097); further: nearly all actives have a fitted effect of over 40% in size; further: potency means the concentration at half of the fitted maximal effect
# In short: as §2
# [13] = qHTS of pediatric cancer cell lines to identify multiple opportunities for drug repurposing: Primary screen for U-2 OS cells (AID 1347096); further: nearly all actives have a fitted effect of over 50% in size; further: potency means the concentration at half of the fitted maximal effect
# In short: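 Cells (500-1,000/well) in growth media were settled 5 h at 37 degrees C, then given compounds for 48 h. Viability was read as CellTiter-Glo luminescence. Primary runs used MIPE at 11 points (0.78 nM-46 µM) and NPC at 8 points (0.59 nM-46 µM); follow-ups used 11 points.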
structure (smiles),measurement,setting,value
CN[C@H]1[C@@H](O[C@@H]2[C@H](O[C@@H]3[C@@H](O)[C@@H](O)[C@@H](N=C(N)N)[C@@H](O)[C@@H]3N=C(N)N)O[C@H](C)[C@@]2(O)C=O)O[C@@H](CO)[C@@H](O)[C@H]1O,outcome,[1],inactive [at 9.29 µM]
same,"activity change, negative = cytotoxicity",[2],9.82% [at 9.29 µM] (inactive)
same,Potency,[3],inactive
same,"activity change, negative = cytotoxic",[4],6.69% [at 9.17 µM] (inactive)
same,"activity change, negative = cytotoxic",[5],1.78% [at 9.22 µM] (inactive)
same,"activity change, negative = cytotoxic",[6],13.3% [at 9.22 µM] (inactive)
same,"activity change, negative = cytotoxic",[7],-1.15% [at 9.22 µM] (inactive)
same,"activity change, negative = cytotoxic",[8],-4.87% [at 9.22 µM] (inactive)
same,"activity change, negative = cytotoxic",[9],3.99% [at 11.5 µM] (inactive)
same,"activity change, negative = cytotoxic",[10],7.3% [at 9.22 µM] (inactive)
same,"activity change, negative = cytotoxic",[11],18.9% [at 11.4 µM] (inactive)
O=C(NCCCCN1CCOCC1)c1cc2ccccc2o1,Potency,[1],inactive
same,Potency,[2],inactive
same,Potency,[3],inactive
same,Potency,[4],inactive
same,Potency,[5],inactive
same,Potency,[6],inactive
same,Potency,[7],inactive
same,Potency,[9],inactive
same,Potency,[10],inactive
same,Potency,[12],inactive
same,Potency,[11],30400 nM (active)
CC(C)CN(C[C@@H](O)[C@H](Cc1ccccc1)NC(=O)O[C@H]1CO[C@H]2OCC[C@H]21)S(=O)(=O)c1ccc(N)cc1,Potency,[1],inactive
same,Potency,[2],inactive
same,Potency,[3],inactive
same,Potency,[4],inactive
same,Potency,[5],14800 nM (active)
same,Potency,[6],inactive
same,Potency,[7],5900 nM (active)
same,Potency,[8],2350 nM (active)
same,Potency,[9],6110 nM (active)
same,Potency,[12],20900 nM (active)
same,Potency,[11],inactive
O=C(CO)N1CCC(c2[nH]nc(-c3ccc(Cl)cc3)c2-c2ccncn2)CC1,Potency,[1],inactive
same,Potency,[2],inactive
same,Potency,[3],inactive
same,Potency,[4],inactive
same,Potency,[5],inactive
same,Potency,[7],inactive
same,Potency,[8],inactive
same,Potency,[10],inactive
same,Potency,[13],inactive
COc1cc2ncnc(Nc3cc(Br)c(O)c(Br)c3)c2cc1OC,Potency,[1],inactive
same,Potency,[2],inactive
same,Potency,[3],inactive
same,Potency,[4],inactive
same,Potency,[8],6.6 nM (active)
same,Potency,[13],inactive
same,Potency,[12],20900 nM (active)
CCCCn1c(=O)n(Cc2ccccc2F)c(=O)c2[nH]c(Cc3ccc(NC(C)=O)cc3)nc21,Potency,[1],inactive
same,Potency,[2],inactive
same,Potency,[3],inactive
same,Potency,[4],inactive
same,Potency,[5],23500 nM (active)
same,Potency,[6],inactive
same,Potency,[8],10500 nM (active)
same,Potency,[9],inactive
same,Potency,[10],inactive
same,Potency,[13],inactive
same,Potency,[12],inactive
same,Potency,[11],27100 nM (active)
CN1C(=O)C[C@H](C(=O)N[C@@H](Cc2cnc[nH]2)C(=O)N2CCC[C@@H]2C(N)=O)NC1=O,Potency,[1],inactive
same,Potency,[3],inactive
same,Potency,[4],inactive
same,Potency,[5],inactive
same,Potency,[6],inactive
same,Potency,[9],24300 nM (active)
same,Potency,[13],inactive
same,Potency,[12],inactive
same,Potency,[11],inactive
O=C1NC(=O)C(c2cnc3ccccn23)=C1c1cn2c3c(cccc13)CN(C(=O)N1CCOCC1)CC2,Potency,[1],5800 nM (active)
same,Potency,[3],590 nM (active)
same,Potency,[5],23.5 nM (active)
same,Potency,[6],23.5 nM (active)
same,Potency,[8],23.5 nM (active)
same,Potency,[9],19300 nM (active)
same,Potency,[10],16.6 nM (active)
CCCCC[C@H](O)C=C[C@H]1[C@H](O)CC(=O)[C@H]1CC=CCCCC(=O)O,Potency,[1],inactive
same,Potency,[4],inactive
same,Potency,[5],inactive
same,Potency,[6],inactive
same,Potency,[7],inactive
same,Potency,[10],inactive
same,Potency,[13],inactive
same,Potency,[11],inactive
CC1(COc2ccc3c(c2)ncn3-c2ccc3cccc(N4CCC(N)CC4)c3n2)COC1,Potency,[1],10300 nM (active)
same,Potency,[5],46.9 nM (active)
same,Potency,[6],5260 nM (active)
same,Potency,[8],1 nM (active)
same,Potency,[9],1 nM (active)
same,Potency,[10],1 nM (active)
same,Potency,[13],29600 nM (active)
same,Potency,[12],16600 nM (active)
same,Potency,[11],inactive
CN1CCN(c2cccc(Nc3nc4c(-c5ccc(S(C)(=O)=O)cc5)cccn4n3)c2)CC1,Potency,[1],inactive and 23.1 µM (active)
same,Potency,[2],inactive and 20.6 µM (active)
same,Potency,[4],inactive
same,Potency,[5],inactive
same,Potency,[8],1480 nM (active)
same,Potency,[10],inactive
same,Potency,[13],inactive
same,Potency,[12],18700 nM (active)
CC[C@H](NC(=O)[C@H](C)NC)C(=O)N1C[C@@H](O)C[C@H]1Cc1c(-c2[nH]c3cc(F)ccc3c2C[C@H]2C[C@H](O)CN2C(=O)[C@H](CC)NC(=O)[C@H](C)NC)[nH]c2cc(F)ccc12,Potency,[1],inactive
same,Potency,[2],inactive
same,Potency,[4],inactive
same,Potency,[5],2350 nM (active)
same,Potency,[6],46.9 nM (active)
same,Potency,[7],11.8 nM (active)
same,Potency,[8],1180 nM (active)
same,Potency,[9],217 nM (active)
same,Potency,[10],418 nM (active)
same,Potency,[13],inactive
same,Potency,[12],372 nM (active)
COc1ccc(-c2cc3nccn3c(Nc3ncccc3C(N)=O)n2)cc1OC,Potency,[1],6510 nM (active)
same,Potency,[3],inactive
same,Potency,[8],1660 nM (active)
same,Potency,[10],2640 nM (active)
same,Potency,[12],1050 nM (active)
C[C@@]1(c2cc(-c3cncnc3)c(F)cc2F)CCSC(N)=N1,Potency,[1],inactive
same,Potency,[3],inactive
same,Potency,[6],4690 nM (active)
same,Potency,[7],46.9 nM (active)
same,Potency,[8],2960 nM (active)
same,Potency,[9],3060 nM (active)
same,Potency,[10],8330 nM (active)
same,Potency,[13],inactive
same,Potency,[12],2960 nM (active)
same,Potency,[11],12100 nM (active)
COC(=O)Nc1ccc(-c2nc(N3CCOCC3)c3cnn(C4CCN(C(=O)OC)CC4)c3n2)cc1,Potency,[1],1640 nM (active)
same,Potency,[5],1870 nM (active)
same,Potency,[6],4690 nM (active)
same,Potency,[7],590 nM (active)
same,Potency,[9],122 nM (active)
same,Potency,[10],8.3 nM (active)
same,Potency,[12],2960 nM (active)
same,Potency,[11],19.2 nM (active)
COc1nccc(-c2c(-c3ccc(F)cc3)ncn2C2CCNCC2)n1,Potency,[1],inactive
same,Potency,[2],inactive
same,Potency,[4],inactive
same,Potency,[5],inactive
same,Potency,[8],inactive
same,Potency,[10],inactive
same,Potency,[13],inactive
same,Potency,[11],inactive
CCCCC(C)(C)[C@H](O)C=C[C@H]1[C@H](O)CC(=O)[C@H]1CC=CCCCC(=O)O,Potency,[1],inactive
same,Potency,[3],inactive
same,Potency,[5],inactive
same,Potency,[6],inactive
same,Potency,[8],20900 nM (active)
same,Potency,[10],5260 nM (active)
same,Potency,[13],inactive
same,Potency,[12],inactive
same,Potency,[11],inactive
